This is an account of results in ChEMBL document CHEMBL3988442, “University of Dundee, Small-Polar-MMV Screening Library” (2021).

Molecules are shown by their SMILES. For some of these results: Measured potencies and affinities stand elsewhere.

What all share (design): scale not given: direction of the effect not stated beside the values
Assay [1] has as its target Protein translocase subunit SecA (Escherichia coli (strain K12)) (UniProt P10408). Nature of the assay: Assay to Identify E. coli SecA ATPase Inhibitors. The following applies: 30 µM. The format is functional.
Assay [2] addresses T1, Ubiquitin-activating enzyme e1, putative (Leishmania donovani (strain BPK282A1)) (UniProt E9BSI1).
T1 sequence (whole entry): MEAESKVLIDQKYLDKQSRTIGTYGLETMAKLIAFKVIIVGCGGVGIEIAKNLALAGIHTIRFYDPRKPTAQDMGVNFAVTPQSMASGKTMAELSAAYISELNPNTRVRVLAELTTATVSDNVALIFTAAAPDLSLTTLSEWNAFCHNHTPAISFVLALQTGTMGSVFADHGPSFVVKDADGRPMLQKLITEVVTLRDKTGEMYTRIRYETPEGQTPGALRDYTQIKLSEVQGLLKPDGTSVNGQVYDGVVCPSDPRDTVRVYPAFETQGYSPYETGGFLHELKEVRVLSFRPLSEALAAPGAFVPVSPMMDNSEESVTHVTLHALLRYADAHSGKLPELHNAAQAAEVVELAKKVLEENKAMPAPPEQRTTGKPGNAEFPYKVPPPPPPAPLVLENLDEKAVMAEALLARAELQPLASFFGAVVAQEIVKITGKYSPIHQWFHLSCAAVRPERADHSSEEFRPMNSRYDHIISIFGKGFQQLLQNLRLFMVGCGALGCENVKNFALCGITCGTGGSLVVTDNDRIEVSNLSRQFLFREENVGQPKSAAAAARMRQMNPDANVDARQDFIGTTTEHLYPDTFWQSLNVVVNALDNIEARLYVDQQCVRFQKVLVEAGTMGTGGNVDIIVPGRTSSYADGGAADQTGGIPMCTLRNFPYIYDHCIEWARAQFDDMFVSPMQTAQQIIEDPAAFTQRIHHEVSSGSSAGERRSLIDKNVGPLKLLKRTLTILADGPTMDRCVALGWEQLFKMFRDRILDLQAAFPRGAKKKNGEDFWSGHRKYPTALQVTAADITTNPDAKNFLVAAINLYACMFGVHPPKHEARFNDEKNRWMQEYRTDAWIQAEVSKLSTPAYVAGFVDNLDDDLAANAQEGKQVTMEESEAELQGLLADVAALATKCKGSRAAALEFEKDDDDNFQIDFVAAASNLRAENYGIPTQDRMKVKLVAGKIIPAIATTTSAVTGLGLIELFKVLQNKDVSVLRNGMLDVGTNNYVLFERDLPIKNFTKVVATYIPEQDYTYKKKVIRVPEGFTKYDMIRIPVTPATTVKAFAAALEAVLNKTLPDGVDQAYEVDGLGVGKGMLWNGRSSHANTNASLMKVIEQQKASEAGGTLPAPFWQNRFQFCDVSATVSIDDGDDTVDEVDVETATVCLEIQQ
Nature of the assay: Leishmania donovani Ubiquitin Activating Enzyme (LdE1). Format: functional. The following applies: 30 µM.

The target in assay [3] is AMP-activated protein kinase, AMPK (Homo sapiens) (UniProt P54646+O43741+P54619+Q9UGJ0+Q9Y478+Q13131+Q9UGI9). Nature of the assay: AMP-dependent Kinase enzyme assay. An in vitro enzyme assay that detects ADP turnover that is directly proportional to AMPK activity. This uses naive AMPK that is activated during the assay with MK-8722. Format: functional. As to conditions: 30 µM.

Assay [4] addresses Sialic acid-binding Ig-like lectin 9 (Homo sapiens) (UniProt Q9Y336). Kind of assay: Hs-Siglec9 ALPHAscreen SOP 20170721. As to conditions: 10 µM. In general terms: Bead proximity is the source of the signal in Alpha formats.
Assay [5] concerns Trypanosoma cruzi. Nature of the assay: Trypanosoma cruzi phosphomannomutase and mannose-1-phosphate guanylyltransferase assay. The format is functional. As to conditions: 10 µM.
The target in assay [6] is T2, Arginase-2, mitochondrial (Homo sapiens) (UniProt P78540).
T2 sequence (whole entry): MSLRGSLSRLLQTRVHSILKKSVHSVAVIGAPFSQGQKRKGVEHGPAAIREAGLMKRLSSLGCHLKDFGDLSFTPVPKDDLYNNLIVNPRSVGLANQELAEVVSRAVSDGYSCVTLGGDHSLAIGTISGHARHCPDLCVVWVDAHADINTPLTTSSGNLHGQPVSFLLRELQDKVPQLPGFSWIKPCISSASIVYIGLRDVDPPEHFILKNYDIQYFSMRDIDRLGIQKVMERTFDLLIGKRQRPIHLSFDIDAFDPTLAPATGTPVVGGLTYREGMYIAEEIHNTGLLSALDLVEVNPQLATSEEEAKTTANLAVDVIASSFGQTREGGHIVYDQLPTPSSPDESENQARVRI
Kind of assay: in vitro enzyme assay to detect the production of urea directly proportional to the activity of Arginase II. Note: in the data most compounds retested in dose-response had high values. The following applies: 33.3 µM. Format: functional.

For assay [7], the target named is T3, Proteasome subunit beta (Trypanosoma cruzi) (UniProt O96673).
T3 sequence (whole entry): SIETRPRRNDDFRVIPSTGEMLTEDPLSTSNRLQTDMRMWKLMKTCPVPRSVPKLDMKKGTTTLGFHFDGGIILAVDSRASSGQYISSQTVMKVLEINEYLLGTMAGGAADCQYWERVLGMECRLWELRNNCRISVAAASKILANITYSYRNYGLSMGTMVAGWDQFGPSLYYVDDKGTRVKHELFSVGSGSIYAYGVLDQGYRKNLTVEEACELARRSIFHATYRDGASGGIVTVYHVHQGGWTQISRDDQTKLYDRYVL
Nature of the assay: Trypanosoma cruzi proteasome chymotrypsin-like activity (TcProtChymo) assay. Note: in the data most compounds retested in dose-response had high values. The format is functional. The following applies: 9.37 µM.

Assay [8] is filed under the species Homo sapiens. Nature of the assay: To identify inhibition of the IFN signalling (Jak-Stat) pathway via expression of an eGFP reporter gene under the control of an IFN-stimulated response element (ISRE) containing MxA promoter. Format: functional. As to conditions: 30 µM. Background: A reporter such as luciferase makes a cellular process visible.
The target in assay [9] is T4, Tyrosyl-tRNA synthetase, putative (Trypanosoma cruzi (strain CL Brener)) (UniProt Q4DSP6).
T4 sequence (whole entry): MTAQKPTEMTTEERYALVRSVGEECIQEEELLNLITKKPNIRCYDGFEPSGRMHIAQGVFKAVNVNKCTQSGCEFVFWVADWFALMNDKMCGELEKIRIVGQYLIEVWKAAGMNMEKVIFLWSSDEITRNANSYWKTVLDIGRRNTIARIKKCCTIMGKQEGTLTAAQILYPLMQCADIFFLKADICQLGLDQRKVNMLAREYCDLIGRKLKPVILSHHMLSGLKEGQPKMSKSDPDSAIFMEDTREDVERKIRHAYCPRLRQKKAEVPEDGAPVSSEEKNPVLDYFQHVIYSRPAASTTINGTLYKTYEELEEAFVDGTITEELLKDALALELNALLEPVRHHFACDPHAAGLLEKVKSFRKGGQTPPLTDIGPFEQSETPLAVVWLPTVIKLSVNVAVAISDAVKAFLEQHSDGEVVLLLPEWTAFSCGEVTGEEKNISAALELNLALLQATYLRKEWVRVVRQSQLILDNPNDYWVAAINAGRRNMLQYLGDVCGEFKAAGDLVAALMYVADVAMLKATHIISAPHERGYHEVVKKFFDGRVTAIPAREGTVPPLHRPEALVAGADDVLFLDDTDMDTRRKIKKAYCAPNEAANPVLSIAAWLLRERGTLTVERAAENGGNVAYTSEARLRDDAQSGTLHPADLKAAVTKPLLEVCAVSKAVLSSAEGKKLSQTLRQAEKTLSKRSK
Kind of assay: Trypanosoma cruzi tyrosyl tRNA synthetase (TcYRS) _High Tyrosine SOP. Note: in the data most compounds retested in dose-response had high values. The following applies: 30 µM. The format is functional.

Assay [10] addresses T4, Tyrosyl-tRNA synthetase, putative (Trypanosoma cruzi (strain CL Brener)). Nature of the assay: Trypanosoma cruzi tyrosyl tRNA synthetase (TcYRS) SOP. Format: functional. As to conditions: 30 µM.
Assay [11] has as its target Chromo domain-containing protein 1 (Saccharomyces cerevisiae (strain ATCC 204508 / S288c) (Baker's yeast)) (UniProt P32657). Kind of assay: ScCHD-1 Enzyme Inhibition Assay. Note: in the data most compounds retested in dose-response had high values. Format: functional. The following applies: 30 µM.

Sequence of Sialic acid-binding Ig-like lectin 9 (Homo sapiens) (Q9Y336 whole entry): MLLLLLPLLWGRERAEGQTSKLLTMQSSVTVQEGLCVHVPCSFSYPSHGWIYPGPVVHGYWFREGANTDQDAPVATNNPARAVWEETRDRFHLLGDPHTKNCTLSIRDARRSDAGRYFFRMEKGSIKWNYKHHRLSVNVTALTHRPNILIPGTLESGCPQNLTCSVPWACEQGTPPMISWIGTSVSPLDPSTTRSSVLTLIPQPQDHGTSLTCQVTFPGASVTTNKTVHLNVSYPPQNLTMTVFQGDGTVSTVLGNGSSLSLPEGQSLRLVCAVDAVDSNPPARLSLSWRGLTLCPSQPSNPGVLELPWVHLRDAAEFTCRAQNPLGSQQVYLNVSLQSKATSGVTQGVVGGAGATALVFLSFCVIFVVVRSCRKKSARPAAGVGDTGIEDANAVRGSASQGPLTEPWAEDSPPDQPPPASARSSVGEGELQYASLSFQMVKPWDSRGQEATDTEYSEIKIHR
Sequence of Chromo domain-containing protein 1 (Saccharomyces cerevisiae (strain ATCC 204508 / S288c) (Baker's yeast)) (P32657 whole entry, the tested form may be a part): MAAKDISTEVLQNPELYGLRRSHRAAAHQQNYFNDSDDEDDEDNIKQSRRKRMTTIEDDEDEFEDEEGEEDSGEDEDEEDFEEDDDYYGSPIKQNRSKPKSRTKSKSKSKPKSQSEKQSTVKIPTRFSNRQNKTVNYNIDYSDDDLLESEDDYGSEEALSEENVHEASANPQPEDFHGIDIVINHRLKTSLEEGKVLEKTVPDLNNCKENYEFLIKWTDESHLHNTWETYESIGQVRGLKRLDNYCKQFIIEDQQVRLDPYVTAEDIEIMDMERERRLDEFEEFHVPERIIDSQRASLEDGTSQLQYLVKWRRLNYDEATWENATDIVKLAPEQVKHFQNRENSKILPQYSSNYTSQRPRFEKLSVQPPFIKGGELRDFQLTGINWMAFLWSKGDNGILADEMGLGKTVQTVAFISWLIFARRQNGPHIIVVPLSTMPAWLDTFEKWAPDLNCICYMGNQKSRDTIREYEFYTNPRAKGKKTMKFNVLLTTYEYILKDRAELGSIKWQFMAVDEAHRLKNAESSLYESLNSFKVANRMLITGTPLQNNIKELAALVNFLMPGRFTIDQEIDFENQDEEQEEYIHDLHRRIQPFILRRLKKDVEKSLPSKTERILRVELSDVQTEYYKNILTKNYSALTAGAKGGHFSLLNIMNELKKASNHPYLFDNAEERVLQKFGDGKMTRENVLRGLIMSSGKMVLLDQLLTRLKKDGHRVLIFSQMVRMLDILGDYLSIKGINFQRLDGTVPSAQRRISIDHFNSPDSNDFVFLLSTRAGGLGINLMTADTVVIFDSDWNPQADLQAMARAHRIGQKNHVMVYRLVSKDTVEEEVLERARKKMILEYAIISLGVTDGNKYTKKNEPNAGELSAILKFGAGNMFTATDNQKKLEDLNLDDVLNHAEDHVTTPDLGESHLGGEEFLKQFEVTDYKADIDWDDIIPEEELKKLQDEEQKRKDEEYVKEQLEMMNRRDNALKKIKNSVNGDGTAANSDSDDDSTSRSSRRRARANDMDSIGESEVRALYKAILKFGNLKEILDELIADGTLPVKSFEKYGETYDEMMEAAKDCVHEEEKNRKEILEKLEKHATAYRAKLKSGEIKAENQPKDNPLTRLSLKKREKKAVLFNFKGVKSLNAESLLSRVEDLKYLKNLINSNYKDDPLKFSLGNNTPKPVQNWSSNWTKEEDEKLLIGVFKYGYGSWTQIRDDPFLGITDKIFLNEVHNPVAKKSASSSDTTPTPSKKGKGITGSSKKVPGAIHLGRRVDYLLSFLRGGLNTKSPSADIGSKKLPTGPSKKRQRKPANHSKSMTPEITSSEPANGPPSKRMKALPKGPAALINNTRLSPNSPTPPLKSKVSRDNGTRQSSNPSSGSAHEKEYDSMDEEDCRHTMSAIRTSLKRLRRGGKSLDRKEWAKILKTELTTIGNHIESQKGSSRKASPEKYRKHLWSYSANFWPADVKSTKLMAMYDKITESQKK
Sequence of Protein translocase subunit SecA (Escherichia coli (strain K12)) (P10408 whole entry): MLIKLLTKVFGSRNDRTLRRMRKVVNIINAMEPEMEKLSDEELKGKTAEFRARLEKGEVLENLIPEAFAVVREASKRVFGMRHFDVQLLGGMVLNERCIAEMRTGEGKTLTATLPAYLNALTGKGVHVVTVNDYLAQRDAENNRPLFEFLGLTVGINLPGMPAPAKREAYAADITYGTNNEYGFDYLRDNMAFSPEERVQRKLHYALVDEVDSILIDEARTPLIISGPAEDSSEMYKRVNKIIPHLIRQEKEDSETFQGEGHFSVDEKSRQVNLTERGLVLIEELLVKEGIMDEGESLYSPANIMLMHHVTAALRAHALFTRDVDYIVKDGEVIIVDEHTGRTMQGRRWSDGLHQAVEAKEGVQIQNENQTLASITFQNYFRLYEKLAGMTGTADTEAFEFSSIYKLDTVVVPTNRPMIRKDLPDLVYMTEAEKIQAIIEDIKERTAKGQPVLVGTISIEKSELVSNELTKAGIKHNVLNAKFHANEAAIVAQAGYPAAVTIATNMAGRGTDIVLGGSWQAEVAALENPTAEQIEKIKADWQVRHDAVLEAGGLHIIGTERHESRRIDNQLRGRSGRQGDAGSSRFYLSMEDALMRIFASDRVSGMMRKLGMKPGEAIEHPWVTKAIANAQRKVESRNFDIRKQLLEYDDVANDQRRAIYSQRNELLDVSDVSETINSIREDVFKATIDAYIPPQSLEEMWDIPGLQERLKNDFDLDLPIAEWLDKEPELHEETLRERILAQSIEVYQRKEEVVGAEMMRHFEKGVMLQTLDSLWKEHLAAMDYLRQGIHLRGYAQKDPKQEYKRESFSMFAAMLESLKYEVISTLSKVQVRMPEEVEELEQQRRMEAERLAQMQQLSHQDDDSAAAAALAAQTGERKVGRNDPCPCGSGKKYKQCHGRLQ

As for `O=C1N(Cc2cccc(F)c2F)CCCC1(O)CNC1CCCC1` (stereo unspecified), the Percent Effect in assay [1] is -6.14%; in assay [2] it was 16%; in [3], -3.79%; in [4], 22.4%; in assay [5], 5.55%; in [6], 7.29%. Also, the Percent Effect in assay [7] amounted to 4.36%; in assay [8] it was 4.41%; in assay [9], 3.83%; in assay [10] it was 6.17%; in [11] it was 97.3%.
`CC(NC(=O)NCCNc1ncccn1)c1cccs1` (stereo unspecified): the Percent Effect in assay [1] is -2.16%; in assay [2], 31.2%; in assay [3], 32.1%; in [4], 6.3%; in assay [5], 7.12%; in assay [6], -2.49%. Further, the Percent Effect was 4.9% in assay [7]; 12.3% in [8]; 8.74% in assay [9]; 24.4% in assay [10]; -9.75% in assay [11].
With `CCCn1nc2c(cc1=O)CN(CCCS(N)(=O)=O)CC2`, the Percent Effect in assay [1] was -1.13%; in [2] it was 0%; in assay [3], -142%; in assay [4], 6.58%; in assay [5] it was -3.3%; in [6], 6.01%. The Percent Effect in assay [7] was 12.1%; in [8], -3.47%; in assay [9] it was -1.48%; in assay [10], -8.64%; in assay [11], -2.91%.
Regarding `CC(c1ccc(F)c(F)c1)N1CCN(Cc2nccn2C)CC1` (stereo unspecified), the Percent Effect in [1] was 0.457%; in [2], 20.8%; in assay [3], -8.62%; in assay [4], 5.23%; in [5] it was -7.68%; in assay [6], 5.69%. Also, the Percent Effect was 8.62% in assay [7]; 40.9% in assay [8]; -5.83% in assay [9]; -2.44% in assay [10]; -9.27% in assay [11].
With `CCn1cc2c(n1)CN(CC1CC1)CC2COCC1CC1` (stereo unspecified), the Percent Effect was -2.46% in assay [1]; 10.7% in [2]; 4.51% in assay [3]; -3.73% in assay [4]; -1.77% in [5]; -5.36% in assay [6]. The Percent Effect is 9.25% in [7]; -20.4% in assay [8]; 5.32% in assay [9]; 8.97% in assay [10]; -4.66% in assay [11].
In the case of `O=c1cc2c(nn1CN1CCN(c3cccc(Cl)c3)CC1)CCC2`, the Percent Effect in assay [1] is -3.06%; in assay [2], 6.67%; in assay [3], 0.948%; in assay [4] it was 5.21%; in [5], 0.589%; in [6] it was -6.87%. For the same molecule, the Percent Effect was 19% in assay [7]; 4.05% in [8]; 6.35% in assay [9]; 12.8% in assay [10]; -2.65% in assay [11].
For the molecule `CCO[C@H]1CO[C@@]2(CCCN(Cc3nc(C)cs3)C2)C1`, the Percent Effect in assay [1] was -0.479%; in [2] it was 16.4%; in [3], -4.62%; in assay [4], 9.84%; in assay [5] it was 3.17%; in assay [6], -2.4%. In addition, the Percent Effect in assay [7] is 7.79%; in assay [8] it was -0.894%; in assay [9], 8.33%; in assay [10], 18.5%; in assay [11], -4.88%.
With `c1cncc(COCc2nnc3n2CCN(Cc2ccsc2)C3)c1`, the Percent Effect in assay [1] is -1.63%; in assay [2] it was 13%; in assay [3], 2.4%; in assay [4] it was 6.44%; in assay [5] it was -2.26%; in assay [6] it was -23.4%. In addition, the Percent Effect in assay [7] is 19.6%; in assay [8], 25%; in assay [9], 3.23%; in assay [10], 8.64%; in [11], -2.81%.
For the molecule `CC(C)c1cc(NCC(O)CO)n2nccc2n1` (stereo unspecified), the Percent Effect in assay [1] is -2.58%; in assay [2], 8.11%; in assay [3], 0.503%; in assay [4] it was 25.3%; in [5] it was 3.48%; in assay [6], 11.9%. Moreover, the Percent Effect in [7] is 19.3%; in [8], 9%; in assay [9], 1.59%; in assay [10], 12.2%; in assay [11], -9.93%.
For `CCN1CCC(CNCc2cc(OC)ccc2OC)C1` (stereo unspecified), the Percent Effect in assay [1] is -3.32%; in assay [2], 0%; in [3], -0.832%; in [4] it was -3.34%; in assay [5], -5.66%; in assay [6], 0.417%. In addition, the Percent Effect was 6.17% in assay [7]; 0.331% in [8]; 0.99% in [9]; 1.22% in [10]; -0.855% in assay [11].
Regarding `O=C(NCCCN1CCOCC1)c1cc(-c2ccco2)[nH]n1`, the Percent Effect in assay [1] was -3.38%; in [2] it was 8.22%; in assay [3], -11%; in assay [4] it was 10.3%; in assay [5] it was -0.794%; in [6], 2.4%. The Percent Effect in assay [7] was 11.2%; in assay [8] it was 0.231%; in assay [9] it was 11.5%; in [10], 28.4%; in assay [11], -2.57%.
